These molecules were tested against Carbonic anhydrase 2 (Homo sapiens) (UniProt P00918) (assay: CAII small-molecule binders, profiling panel, biochemical, small-molecule microarray, Alexa647-labelled CAII (AID 1122)). Conditions: CAII-A647 binding fluorescence, higher = more signal.

SMILES | composite z-score
[N-]=[N+]=Nc1ccccc1C[C@@]1(C(=O)N2CCOCC2)N=C(c2ccc(OCCCO)cc2)O[C@@H]1c1ccccc1 | 0.544
[N-]=[N+]=Nc1ccccc1C[C@]1(C(=O)O)COC(c2ccc(OCCCO)cc2)=N1 | 0.856
COCCOC(=O)N1C(=O)[C@@]2(c3cc(C#CC4=CCCCC4)ccc31)[C@H](c1ccccc1OCCO)N1[C@H](c3ccccc3)[C@H](c3ccccc3)OC(=O)[C@H]1[C@@H]2C(=O)N1CCN(c2ncccn2)CC1 | 0.214
O=C1O[C@@H](c2ccccc2)[C@@H](c2ccccc2)N2[C@@H](c3ccc(OCCO)cc3)[C@]3(C(=O)Nc4ccc(C#CC5=CCCCC5)cc43)[C@@H](C(=O)NC[C@H](O)c3ccccc3)[C@H]12 | 0.117
[N-]=[N+]=Nc1ccccc1C[C@]1(C(=O)NCCN2CCOCC2)COC(c2ccc(OCCCO)cc2)=N1 | 0.348
O=C1OCCC=C[C@H]2OC34C=CCN(Cn5nnc6ccccc65)C(=O)[C@H]3N(CCCO)C(=O)[C@@H]4C12 (stereo not given in full) | 0.0109
CC(C)[Si](C#C[Si](C(C)C)(C(C)C)C(C)C)(O[C@H](c1ccccc1)c1cn(Cc2ccccc2)nn1)C(C)C | 0.237
CC(C)N1C(=O)C[C@@](C(=O)O)(c2ccc([N+](=O)[O-])cc2)[C@H]1c1ccc(CO)cc1 | 0.754
C=CCC(OC(C)=O)[C@@H]1[C@@H](N(Cc2ccc(-c3ccccc3)cc2)C(=O)c2ccc(-c3ccccc3)cc2)c2cc(OCCCO)ccc2N1C(=O)c1ccc2ccccc2c1 (stereo not given in full) | 0.212
COc1ccc([Si](C)(C)[C@@H]2[C@@H](CCO)O[C@]3(C(=O)N(Cc4ccccc4)c4ccc(N5CCOC5=O)cc43)[C@H]2C)cc1 | 0.324
[N-]=[N+]=Nc1ccccc1C[C@]1(C(=O)NCC(O)CO)COC(c2ccc(OCCCO)cc2)=N1 (stereo not given in full) | 0.753
CN(C)CCCCCCNC(=O)[C@@H]1C[C@@H]2C(=O)N3CCC[C@H]3C(=O)N2[C@@H]1c1cccc(OCCO)c1 | 0.591
CCOC(=O)C[C@H]1[C@H](OC(=O)c2cc3ccccc3oc2=O)[C@@H](NC(=O)c2ccccc2)c2cc(OCCCO)ccc2N1C(=O)c1ccccc1 | -0.129
O=C1C2C=CC(C(O)c3cccc(O)c3)N(Nc3ccc([N+](=O)[O-])cc3)C2C(=O)N1c1ccccc1 (stereo not given) | 0.788
C=CC[C@@]1(C(=O)NCCCOC)N=C(c2ccc(OCCCO)cc2)O[C@@H]1c1ccccc1 | 0.597
CCCCC(=C=CC[C@H](O)c1ccc(OCCO)cc1)CCO | 0.694
C=C(C(=O)CC[C@H](OC(=O)c1ccccc1-c1ccccc1C(=O)O)c1cccc(OCCO)c1)C(C)C | 0.696
COC(=O)[C@]1(CCS(=O)(=O)c2ccccc2)N=C(c2ccc(OCCCO)cc2)O[C@@H]1c1ccccc1N=[N+]=[N-] | 0.78

SMILES | composite z-score
C=C(/C(=C/C[C@H](OC(=O)c1ccncc1)c1ccc(CO)o1)c1cnc2ccccc2c1)C(C)C | 0.902
CC[C@@H]1C=C(C(=O)O)[C@H](c2ccc(C#N)cc2)N1S(=O)(=O)c1ccc(C)cc1 | 0.838
CCCCCCCCCCC(O)C1C=CC2C(=O)N(c3ccccc3)C(=O)C2N1Nc1ccc(C#N)cc1 (stereo not given) | 0.562
CC[C@@H]1C=C(C(=O)O)[C@H](c2ccccc2)N1S(=O)(=O)c1ccc(C)cc1 | 0.8
O=C1O[C@H](c2ccccc2)[C@H](c2ccccc2)N2[C@H]1[C@@H](C(=O)O)[C@]1(C(=O)Nc3ccc(C#CCCO)cc31)[C@H]2c1ccccc1OCCO | 0.729
O=C1C2C=CC(C(O)c3ccco3)N(Nc3ccccc3F)C2C(=O)N1c1ccccc1 (stereo not given) | -0.0101
COc1ccc([Si](C)(C)[C@@H]2[C@@H](CCO)O[C@]3(C(=O)N(Cc4cccc(NC(=O)[C@H](C)O)c4)c4ccccc43)[C@H]2C)cc1 | 0.51
CC(C)N1C(=O)C[C@@](C(=O)NC2CC2)(c2ccc([N+](=O)[O-])cc2)[C@H]1c1ccc(CO)cc1 | 0.525
Oc1ccc2cc[n+](Cc3cc4c(cc3Br)OCO4)cc2c1 | 0.908
CCOC(=O)C[C@H]1[C@H](OC(=O)c2ccc(-c3ccccc3)cc2)[C@@H](NC(=O)CC(C)C)c2cc(OCCCO)ccc2N1C(=O)c1ccc2ccccc2n1 | 0.0808
CCCCC(CC)C(O)C1C=CC2C(=O)N(c3ccccc3)C(=O)C2N1Nc1ccccc1F (stereo not given) | 0.749
CCOC(=O)C[C@H]1[C@H](OC(=O)c2ccccc2-c2ccccc2)[C@@H](NC(=O)c2ccc3ccccc3n2)c2cc(OCCCO)ccc2N1C(=O)Cc1ccc(OC)cc1 | 0.105
COCCCNC(=O)[C@@]1(CCC(=O)OC(C)(C)C)N=C(c2ccc(OCCCO)cc2)O[C@H]1c1ccccc1N=[N+]=[N-] | 0.62
OCCCC1=CC(c2ccc(CN3CCCC3)cc2)N(Cc2cc3c(cc2Br)OCO3)CC1 (stereo not given) | 0.0435
CCOC(=O)C[C@H]1[C@H](OC(=O)Cc2ccc3c(c2)OCO3)[C@@H](NC(=O)C2CCCCC2)c2cc(OCCCO)ccc2N1C(=O)c1ccccc1 | 0.112
COCC(=C=CC[C@H](O)c1ccccc1OCCO)C[C@H](O)c1ccccn1 | 0.426
[N-]=[N+]=NCc1ccccc1[C@@H]1OC(c2ccc(OCCCO)cc2)=N[C@]1(CCS(=O)(=O)c1ccccc1)C(=O)O | 0.786

Source: PubChem BioAssay
